Compound activity deposited in PubChem by several laboratories.
An excerpt weighted towards active compounds, which were near 0.97% of everything screened.
AI-2 QS mod – Vibrio harveyi AI-2 quorum sensing modulation; 300,000 tested, 0.4% active; Vibrio harveyi JMH597 AI-2 luminescence/OD600 ratio, 9 h; active compounds read low; strain lacks LuxN and CqsS sensors; 0 = neutral-control median; activity change, % at 7.5 µM; in the data active means activity change below about -75%, passing the limit was not always enough;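 further: luminescence divided by OD600 gain over 9 h not by final OD600 alone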
Hsp70 activator – Hsp70 transcriptional activation, primary screen; HeLa Hsp70 promoter luciferase reporter, luminescence; scaled: vehicle 0, proteasome-inhibitor control 100%; activation, % at 10 µM; 200,000 tested, 0.04% active; AID 1203;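 active means activation above the mean across all tested compounds plus 3 SD, cutoff set per campaign, cut at about 5.5% in these data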;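 further: 100% = MG132 at 30 µM as the positive control and 0% = DMSO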
S1P4 antag – antagonists of human S1P4 receptor; S1P4-expressing cells, antagonist mode, reporter read-out; inhibition, % at 4.98 µM; O95977; 220,000 tested, 0.26% active; in the data active means inhibition above about 29%;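 further: 0% = wells stimulated with agonist and 100% = vehicle wells without agonist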
S1P4 agonist – activates the human S1P4 receptor | O95977 | S1P4-expressing cell line, agonist reporter assay | activation, % at 4.98 µM | 220,000 tested, 0.35% active; in the data active means activation above about 11%;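 further: 0% = DMSO vehicle and 100% = reference agonist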
S1P3 antagonist – antagonists of human S1P3 receptor; Q99500; CHO S1P3 NFAT-BLA reporter, FRET fluorescence, antagonist mode; inhibition, % at 4.98 µM; 170,000 tested, 0.27% active;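 active means inhibition above the plate cutoff, the mean inhibition of test wells on that plate plus 3 SD, cut at about 28% in these data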;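 further: cells challenged with S1P at its EC80 of 0.8 µM; blue over green emission ratio from cleaved BLA substrate after 4 h stimulation; 0% = S1P-stimulated wells and 100% = unstimulated DMSO-only wells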
S1P4 antag cf – confirmation of human S1P4 receptor antagonists; shares compounds with S1P4 antag; S1P4-expressing cell line, antagonist mode, reporter read-out; inhibition, % at 4.98 µM; 520 tested, 71% active; AID 1524; in the data active means inhibition above about 30%
S1P1 antag – blocks human S1P1, counter-screen for S1P4 antagonists; shares compounds with S1P4 antag; cell-based S1P1 antagonist counterscreen, inhibition; inhibition, % at 4.98 µM; 520 tested, 37% active; AID 1564; in the data active means inhibition above about 40%;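 further: receptor stimulated with S1P near its EC80; 0% = agonist stimulated wells and 100% = vehicle only wells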
Target sequence (P21453 whole entry, looked up): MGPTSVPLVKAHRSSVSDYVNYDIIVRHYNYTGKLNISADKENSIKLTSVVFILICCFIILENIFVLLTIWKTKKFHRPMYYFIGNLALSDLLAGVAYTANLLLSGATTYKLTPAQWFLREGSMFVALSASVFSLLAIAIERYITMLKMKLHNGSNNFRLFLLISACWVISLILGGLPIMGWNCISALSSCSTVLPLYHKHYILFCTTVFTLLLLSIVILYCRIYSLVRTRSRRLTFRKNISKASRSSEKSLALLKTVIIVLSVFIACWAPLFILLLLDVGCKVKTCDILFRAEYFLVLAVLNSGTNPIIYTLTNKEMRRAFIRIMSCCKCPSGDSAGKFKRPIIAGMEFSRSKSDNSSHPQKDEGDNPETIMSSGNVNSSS
The depositor's hits bear a star; ? = inconclusive; · = not tested or not shown.

SMILES	AI-2 QS mod	Hsp70 activator	S1P4 antag	S1P4 agonist	S1P3 antagonist	S1P4 antag cf	S1P1 antag
Cc1cc(Nc2ccc(Cl)cc2)nc(N)n1	-59	0	-2	-1	·	·	·
CCOC(=O)C(=Cc1ccc(F)cc1)C(=O)OCC	7	0	19	-1	·	·	·
COc1cc(SC)ccc1C(=O)NCCc1c[nH]c2ccccc12	6	·	·	·	·	·	·
Cc1ccc(S(=O)(=O)Nc2cccc3ncccc23)s1	25	2	47*	1	-19	108*	109*
CCCOc1ccc(/C(O)=C2/C(=O)C(=O)N(CCCn3ccnc3)C2c2cccnc2)cc1 (stereo not drawn)	22	·	-16	2	-5	·	·
CCOc1ccc(-c2nc(-c3ccccc3)no2)cc1OCC	-4	0	78*	1	-13	-3	-42
Nc1nc(CCl)nc(Nc2cccc3ccccc23)n1	28	·	33*	0	-5	55*	1
Oc1ccc(C2C=C(c3ccc(F)cc3)Nc3ncnn32)cc1 (stereo not drawn)	-14	·	43*	-1	24	14	30
Cc1n[nH]c(C)c1N1C(=O)c2cccc3c(Br)ccc(c23)C1=O	38	-1	70*	1	·	79*	93*
O=C(NCC1CCCO1)C(=O)c1c[nH]c2ccccc12 (stereo not drawn)	17	0	2	-1	-4	·	·
O=C(CSc1nnc(CNC(=O)c2cccc(C(F)(F)F)c2)o1)NC1CCCC1	13	·	·	·	·	·	·
CCOc1ccc(NS(=O)(=O)c2ccc(SC)cc2)cc1	-12	0	-10	-1	-11	·	·
N#Cc1ccc(CSc2nnc3[nH]c(=O)cc(N)n23)cc1	25	0	-3	-1	-5	·	·
O=C(OCn1ncc(Br)c(Br)c1=O)c1c(F)cccc1F	-40	4	59*	-2	·	116*	12
CCOC(=O)/C(=C\c1ccccc1)C(=O)c1cc(C(C)=O)c(Nc2ccccc2)s1	21	0	-7	4	·	·	·
O=C(c1cnn2c(C(F)F)cc(-c3ccccc3)nc12)N1CCN2CCCC2C1 (stereo not drawn)	29	1	35*	0	-20	0	3
CC(=O)Nc1cccc(C(=O)/C=C/c2ccc(C)cc2)c1	3	0	45*	1	-8	55*	21
N#C/C(=C\c1ccccn1)c1nc2ccccc2s1	13	0	74*	0	-4	36*	43*
Cc1ccc(C)n1-c1ccc(C(=O)N2CCC(C(N)=O)CC2)cc1	17	0	44*	0	-21	-1	0
CCOC(=O)C1CCN(c2ncnc3c2[nH]c2cccc(OC)c23)CC1	16	0	56*	0	16	-4	26
COc1ccc(Cn2c(=N)c(C(=O)NC3CCCCC3)cc3c(=O)n4ccccc4nc32)cc1	12	·	·	·	·	·	·
CCCN1C(=O)/C(=C/c2ccc(OCC(=O)OCC)cc2)NC1=S	15	0	30*	-1	-19	12	11
CN(CCNC(=O)c1ccc(CS(=O)(=O)c2c(Cl)cccc2Cl)o1)CCc1ccccc1	15	·	·	·	·	·	·
COC(=O)C1=C(C)N(C)C(=O)NC1c1c(O)ccc2ccccc12 (stereo not drawn)	8	·	·	·	·	·	·
Cc1ccccc1-c1cc2c(nn1)-c1ccccc1C2=O	20	0	93*	-2	·	10	8
SMILES	AI-2 QS mod	Hsp70 activator	S1P4 antag	S1P4 agonist	S1P3 antagonist	S1P4 antag cf	S1P1 antag
c1ccc(-c2cnnn2-c2ccccc2)cc1	-10	·	·	·	·	·	·
Cc1c(NC(=O)Nc2ccc(Cl)cc2)c(=O)n(-c2ccccc2)n1C	31	0	7	0	27	·	·
Cc1cccc(NC(=O)COc2ccc(/C=C\c3[nH]c(=O)[nH]c(=O)c3[N+](=O)[O-])cc2)c1	10	0	-2	-1	2	·	·
O=C(/C(=C/c1ccc(Cl)cc1)c1nc2ccccc2[nH]1)c1cccs1	23	4	44*	-1	·	116*	74*
CCCCn1c(N)c(N(CC(C)C)C(=O)c2ccc3c(c2)NC(=O)C(C)S3)c(=O)[nH]c1=O (stereo not drawn)	15	·	·	·	·	·	·
CC1=C(C)/C(=N\OS(=O)(=O)c2ccccc2)C=CC1=O	?	1	42*	-1	·	69*	10
Cc1c(C=O)c(C=O)c(C)n1Cc1ccccc1	10	0	35*	-1	·	42*	19
Cc1cc(C(=O)COC(=O)C2=COCCO2)c(C)n1-c1cccc(F)c1	10	·	·	·	·	·	·
O/N=C1/C2C3C(Br)C4C5CC(C1C53)C24 (stereo not drawn)	-2	0	-4	0	-13	·	·
Cc1n[nH]c(C)c1N1C(=O)c2cccc3cc(Br)cc(c23)C1=O	28	-1	2	-2	·	·	·
O=C(Cn1ncc(Cl)c(Cl)c1=O)c1ccc(Cl)cc1	-40	0	44*	-1	·	107*	63*
COc1ccc(CS(=O)(=O)/C(Cl)=C(/Cl)C(=O)Nc2ccc(OC)nc2)cc1	30	3	80*	1	·	119*	85*
O=C(CN1C(=O)c2ccccc2S1(=O)=O)Nc1cccnc1	-31	0	3	-1	-1	·	·
O=C(NCc1ccco1)c1ccccc1-c1nc(-c2ccccc2)no1	4	0	30*	1	·	-2	-2
CC(=O)C1=C(O)C(=O)N(Cc2ccccc2)C1c1ccc([N+](=O)[O-])cc1 (stereo not drawn)	35	·	·	·	·	·	·
Cc1ccc(/C=C/C(=O)NCc2cccs2)cc1	-75	0	-18	1	7	·	·
Cc1cc2c(cc1S(=O)(=O)N1CCN(c3cccc(C)c3C)CC1)OCC(=O)N2	56	·	·	·	·	·	·
O=[N+]([O-])c1cc(Cl)c(O)c2ncccc12	-88*	0	31*	3	-18	62*	55*
COc1ccc2[nH]cc(/C=C/C(=O)c3ccccc3)c2c1	45	·	13	2	0	·	·
O=C(N=C1SC2CS(=O)(=O)CC2N1c1ccc(F)cc1)C1CC1 (stereo not drawn)	14	·	·	·	·	·	·
CC(NC(=O)c1cccc(Cn2cc([N+](=O)[O-])cn2)c1)c1ccc(C(C)(C)C)cc1 (stereo not drawn)	5	0	76*	0	·	3	-2
O=C(/C=C/c1ccccc1)NC1CCCc2ccccc21 (stereo not drawn)	-8	0	54*	-1	-1	54*	-21
CC(C)N1CCC2(CC1)Oc1ccc(Br)cc1C1CC(c3cccnc3)=NN12 (stereo not drawn)	12	·	32*	0	4	19	32
N=c1n(CCN2CCCCC2)c2ccccc2n1CC(O)c1ccc(Cl)c(Cl)c1 (stereo not drawn)	3	0	55*	-3	·	58*	59*
CCC(C)(C)NC(=O)C(c1ccccc1Cl)N(Cc1cccnc1)C(=O)CCC(=O)Nc1cc(C)on1 (stereo not drawn)	23	·	·	·	·	·	·
O=C(N/N=C\c1ccc(Cl)s1)C1COc2ccccc2O1 (stereo not drawn)	4	·	-68	-1	11	·	·
COC(=O)c1cc(=O)n(-c2ccc(F)cc2)c(=Nc2ccc(F)cc2)s1	40	1	29*	4	13	100*	76*
O=C(NNC(=S)NCCc1ccccc1)c1ccc(Br)s1	13	0	-17	2	2	·	·
O=S(=O)(NCc1ccccn1)c1ccccc1	36	0	-7	1	·	·	·
CCn1c(=O)c2sccc2n(Cc2cccc(C)c2)c1=O	-14	·	·	·	·	·	·
